Results taken from the supplement of paper PMC7411054.
Where a name gives a salt, the structure may show the parent alone.

Assays:
Experiment in all cases: phenotypically active (imaging signature differs from DMSO and reproducible) at any of 0.3-9 uM (binary (1 = active, 0 = inactive)); higher = active
Details in all cases: treatment time: 24 h
[1] = tested on: A549-ACTB-RAB5A
Method in brief: (§1)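 Each of fifteen gene-edited A549, HepG2 and WPMY1 reporter lines, marked with BFP for segmentation and GFP and RFP/FusionRed, was treated in four wells at 0.3, 1, 3 or 9 µM for 24 h prior to live imaging. Normalisation of per-well live-cell features used solvent control wells. Deviation needed ≥3 of 4 wells beyond the 95th percentile of control Euclidean distances, and reproducibility needed a median replicate Pearson correlation above the 95th percentile of non-replicates. Both were required for phenotypic activity.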

[2] = tested on: A549-CANX-COX4
Method in brief: as §1

[3] = tested on: A549-GM130-SQSTM1
Method in brief: as §1

[4] = tested on: A549-TP53BP1-CLTA
Method in brief: as §1

[5] = tested on: A549-TUBA1B-RELA
Method in brief: as §1

[6] = tested on: HepG2-ACTB-RAB5A
Method in brief: as §1

[7] = tested on: HepG2-CANX-COX4
Method in brief: as §1

[8] = tested on: HepG2-GM130-SQSTM1
Method in brief: as §1

[9] = tested on: HepG2-TP53BP1-CLTA
Method in brief: as §1

[10] = tested on: HepG2-TUBA1B-RELA
Method in brief: as §1

[11] = tested on: WPMY1-ACTB-RAB5A
Method in brief: as §1

[12] = tested on: WPMY1-CANX-COX4
Method in brief: as §1

[13] = tested on: WPMY1-GM130-SQSTM1
Method in brief: as §1

[14] = tested on: WPMY1-TP53BP1-CLTA
Method in brief: as §1

[15] = tested on: WPMY1-TUBA1B-RELA
Method in brief: as §1

Measured: phenotypically active

O=C1CCc2cc(OCCCCc3nnnn3C3CCCCC3)ccc2N1 [Cilostazol]
inactive: [1] 0 | [2] 0 | [3] 0 | [4] 0 | [5] 0 | [6] 0 | [7] 0 | [8] 0 | [9] 0 | [10] 0 | [11] 0 | [12] 0 | [13] 0 | [14] 0 | [15] 0

NC[C@H](O)c1ccc(O)c(O)c1 [norepinephrine]
inactive: [1] 0 | [2] 0 | [3] 0 | [4] 0 | [5] 0 | [6] 0 | [7] 0 | [8] 0 | [9] 0 | [10] 0 | [11] 0 | [12] 0 | [13] 0 | [14] 0 | [15] 0

CN(N=O)C(=O)N[C@@H](C=O)[C@@H](O)[C@H](O)[C@H](O)CO.CN(N=O)C(=O)N[C@H]1C(O)O[C@H](CO)[C@@H](O)[C@@H]1O [streptozotocin]
inactive: [1] 0 | [2] 0 | [3] 0 | [4] 0 | [5] 0 | [6] 0 | [7] 0 | [8] 0 | [9] 0 | [10] 0 | [11] 0 | [12] 0 | [13] 0 | [14] 0 | [15] 0

Cc1ccc(Nc2nnc(-c3ccc([N+](=O)[O-])cc3)o2)cc1Cl
inactive: [1] 0 | [2] 0 | [3] 0 | [4] 0 | [5] 0 | [6] 0 | [7] 0 | [8] 0 | [9] 0 | [10] 0 | [11] 0 | [12] 0 | [13] 0 | [14] 0 | [15] 0

C=C1C[C@@]23CCC4[C@@](C)(CCC[C@@]4(C)C(=O)O[C@@H]4O[C@H](CO)C(O)[C@H](O)C4O)C2CC[C@@]1(O[C@H]1O[C@H](CO)C(O)[C@H](O)[C@H]1O[C@@H]1O[C@H](CO)[C@@H](O)[C@H](O)[C@H]1O)C3 (stereo not given in full) [Stevioside]
inactive: [1] 0 | [2] 0 | [3] 0 | [4] 0 | [5] 0 | [6] 0 | [7] 0 | [8] 0 | [9] 0 | [10] 0 | [11] 0 | [12] 0 | [13] 0 | [14] 0 | [15] 0

O=C(O)c1ccc(N2N=C(Cc3ccccc3)/C(=C/c3ccc(-c4ccccc4F)o3)C2=O)cc1
inactive: [1] 0 | [2] 0 | [3] 0 | [4] 0 | [5] 0 | [6] 0 | [7] 0 | [8] 0 | [9] 0 | [10] 0 | [11] 0 | [12] 0 | [13] 0 | [14] 0 | [15] 0

NCCc1ccc(O)c(O)c1 [dopamine]
inactive: [1] 0 | [2] 0 | [3] 0 | [4] 0 | [5] 0 | [6] 0 | [7] 0 | [8] 0 | [9] 0 | [10] 0 | [11] 0 | [12] 0 | [13] 0 | [14] 0 | [15] 0

N[C@@H](Cc1ccc(O)c(O)c1)C(=O)O [levodopa]
inactive: [1] 0 | [2] 0 | [3] 0 | [4] 0 | [5] 0 | [6] 0 | [7] 0 | [8] 0 | [9] 0 | [10] 0 | [11] 0 | [12] 0 | [13] 0 | [14] 0 | [15] 0

CNNCc1ccc(C(=O)NC(C)C)cc1 [procarbazine]
inactive: [1] 0 | [2] 0 | [3] 0 | [4] 0 | [5] 0 | [6] 0 | [7] 0 | [8] 0 | [9] 0 | [10] 0 | [11] 0 | [12] 0 | [13] 0 | [14] 0 | [15] 0

CN(CCOc1ccc(C[C@H](Nc2ccccc2C(=O)c2ccccc2)C(=O)O)cc1)c1ccccn1 [GW 1929 hydrochloride]
inactive: [1] 0 | [2] 0 | [3] 0 | [4] 0 | [5] 0 | [6] 0 | [7] 0 | [8] 0 | [9] 0 | [10] 0 | [11] 0 | [12] 0 | [13] 0 | [14] 0 | [15] 0

COc1ccc(C2=N[C@H](c3ccc(Cl)cc3)[C@H](c3ccc(Cl)cc3)N2C(=O)N2CCNC(=O)C2)c(OC(C)C)c1 [Nutlin-3]
inactive: [1] 0 | [2] 0 | [3] 0 | [4] 0 | [5] 0 | [6] 0 | [7] 0 | [8] 0 | [9] 0 | [10] 0 | [11] 0 | [12] 0 | [13] 0 | [14] 0 | [15] 0
